The record followed here is PubChem BioAssay.

Test [1] concerns XIP peptide (Xip251-270) binding. Briefly: XIP fragment 251-270 binding compounds – biochemical, small-molecule microarray, fluorescence 635/667 nm, 0.1 µg/mL protein, primary screen (AID 1182). The conditions noted are these: fluorescent protein binding, 635 nm, higher = more signal, called active from +8 up or from −8 down.
The test system of test [2] is XIP peptide (Xip251-270). Kind of test: compounds binding XIP fragment 251-270 – biochemical, small-molecule microarray, fluorescence 635/667 nm, 0.5 µg/mL protein, primary screen (AID 1183). The conditions noted are these: fluorescence 635 nm, higher = more signal.
Test [3] in a line: blood-stage malaria parasite viability loss – strain 3D7, DAPI fluorescence, 100 nL, primary screen (AID 1184).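 Also: parasites grown inside human red blood cells in medium with human serum.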 The conditions noted are these: P. falciparum 3D7 growth, 3 d, higher = more signal.
Test [4] addresses Homeobox protein Hox-A13 (Mus musculus) (UniProt Q62424). Kind of test: disruptors of Hoxa13 oligonucleotide interaction – biochemical, fluorescence polarization, labeled oligonucleotide, primary screen (AID 1185). The conditions noted are these: Hoxa13:DNA binding, 15 min, higher = more signal, called active from +8 up or from −8 down. (In general: In fluorescence polarisation assays a small probe gives low polarisation when free and higher when bound to something large.)

Test [5] is described as follows: blockers of DNA damage checkpoint Chk1 activation – imaging, HeLa, hydroxyurea, phospho-Chk1 antibody, percent positive cells, primary screen (AID 1186). Conditions: hydroxyurea-induced phospho-Chk1 immunofluorescence imaging, higher = more signal.
A short description of test [6]: blockers of DNA damage checkpoint Chk1 activation – imaging, HeLa, hydroxyurea, phospho-Chk1 nuclear intensity, primary screen (AID 1187). The conditions noted are these: hydroxyurea-induced phospho-Chk1 immunofluorescence imaging, higher = more signal.

Active and inactive are the calls of the source. Unless noted, no rule for the calls is given here.

Sequence of Homeobox protein Hox-A13 (Mus musculus) (Q62424 whole entry, looked up): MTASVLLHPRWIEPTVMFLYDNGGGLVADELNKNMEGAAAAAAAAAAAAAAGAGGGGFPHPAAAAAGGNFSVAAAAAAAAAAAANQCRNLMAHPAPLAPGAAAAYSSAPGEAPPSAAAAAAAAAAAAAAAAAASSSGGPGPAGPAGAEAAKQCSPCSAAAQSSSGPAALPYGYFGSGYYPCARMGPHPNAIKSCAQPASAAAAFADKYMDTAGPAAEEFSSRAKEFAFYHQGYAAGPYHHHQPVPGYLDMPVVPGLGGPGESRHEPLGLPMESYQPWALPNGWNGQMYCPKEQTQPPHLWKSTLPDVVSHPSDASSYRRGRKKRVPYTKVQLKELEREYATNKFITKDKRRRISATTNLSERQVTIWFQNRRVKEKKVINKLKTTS

On to `COc1ccc([Si](C)(C)[C@H]2[C@H](CC(=O)N3Cc4ccccc4C[C@H]3CO)O[C@@]3(C(=O)N(Cc4cccc(I)c4)c4ccccc43)[C@@H]2C)cc1`, for which the composite z-score in test [1] was -0.276 (inactive); in test [2], 0.287. In addition, the z-score was -2.37 in test [3], -2.66 (inactive) in test [4], -1.22 (inactive) in test [5] and -0.541 (inactive) in test [6].

For the compound `CCCNC(=O)[C@@]1(C)c2ccccc2C(=O)N(Cc2ccc(OC(F)(F)F)cc2)[C@H]1c1ccc(CO)cc1`, the composite z-score in test [1] was 0.689 (inactive); in test [2], 0.794. Also, the z-score is -0.775 in test [3], -3.32 (inactive) in test [4], -0.374 (inactive) in test [5] and -0.473 (inactive) in test [6].

As to `Cc1ccc(F)cc1S(=O)(=O)N[C@@H]1CCN(Cc2ccc(C(F)(F)F)cc2)C1`, the values for the composite z-score in test [1] and in test [2] were 0.0254 (inactive) and -0.496, respectively. In addition, the z-score in test [3] was -0.433; in test [4], -5.99 (inactive); in test [5], -0.619 (inactive); in test [6] it was -0.441 (inactive).

Take `COCCOC(=O)N1C(=O)[C@@]2(c3cc(C#CCCO)ccc31)[C@H](C(=O)NC[C@H](O)c1ccccc1)[C@H]1C(=O)O[C@H](c3ccccc3)[C@H](c3ccccc3)N1[C@@H]2c1ccc(OCCO)cc1`: the composite z-score in test [1] was -0.0001 (inactive); in test [2], 0.577. For the same compound, the z-score in test [3] was -1.99; in test [4], -1.64 (inactive); in test [5], 0.0945 (inactive); in test [6] it was 0.298 (inactive).

As to `Cc1ccc(S[C@]2(C(=O)NCc3ccccc3)CC(=O)N(Cc3cc(C(F)(F)F)cc(C(F)(F)F)c3)[C@@H]2c2ccc(CO)cc2)cc1`, the composite z-score was -0.384 (inactive) in test [1] and 0.365 in test [2]. Moreover, the z-score in test [3] was -0.398; in test [4], -2.38 (inactive); in test [5], 0.199 (inactive); in test [6], 0.311 (inactive).

On to `C=C[C@H](OC)[C@@H](OC(=O)Nc1ccc(SC)cc1)c1ccc(OCCO)cc1`, for which the composite z-score in test [1] was 0.591 (inactive); in test [2], -0.0661. Further, the z-score in test [3] was 0.194; in test [4], -5.62 (inactive); in test [5], 0.259 (inactive); in test [6], 0.654 (inactive).

On to `COc1ccc(C(=O)Nc2cccc(CN3C(=O)[C@@]4(O[C@@H](CC(=O)N5Cc6ccccc6C[C@H]5CO)[C@H]([Si](C)(C)c5ccc(OC)cc5)[C@H]4C)c4ccccc43)c2)cc1`, for which the composite z-score is 1.44 (inactive) in test [1] and 0.698 in test [2]. For the same compound, the z-score was -2.64 in test [3], -3.18 (inactive) in test [4], -0.0924 (inactive) in test [5] and 0.071 (inactive) in test [6].

In the case of `C[N+](C)(C)CCCCNC(=O)[C@H]1C[C@H]2C(=O)N3CCC[C@H]3C(=O)N2[C@H]1c1ccc(O)cc1`, the composite z-score in test [1] is 1.36 (inactive); in test [2] it was 0.806. Besides, the z-score in test [3] was -0.0706; in test [4], -0.675 (inactive); in test [5], 0.0919 (inactive); in test [6] it was -0.206 (inactive).

As for `O=C1O[C@@H](c2ccccc2)[C@@H](c2ccccc2)N2[C@@H](c3ccc(O)cc3)[C@]3(C(=O)Nc4ccc(C#CCCO)cc43)[C@@H](C(=O)N3CCCCCCC3)[C@H]12`, the values for the composite z-score in test [1] and in test [2] were 0.868 (inactive) and 0.876, respectively. For the same compound, the z-score in test [3] was -1.1; in test [4], 1.7 (inactive); in test [5], -0.149 (inactive); in test [6], -0.56 (inactive).

On to `O=c1cccc(-c2ccc3ccccc3c2)o1`, for which the results for the composite z-score in test [1] and in test [2] were -0.644 (inactive) and -0.688, respectively. Besides, the z-score in test [3] was 1; in test [4], -1 (inactive); in test [5], -0.319 (inactive); in test [6], -0.587 (inactive).

Turning to `[N-]=[N+]=Nc1ccccc1[C@@H]1OC(c2ccc(OCCCO)cc2)=N[C@]1(CCS(=O)(=O)c1ccccc1)C(=O)O`, the composite z-score was 0.97 (inactive) in test [1] and 0.727 in test [2]. Moreover, the z-score in test [3] is -1.19; in test [4] it was -4.69 (inactive); in test [5], -0.273 (inactive); in test [6] it was -0.0293 (inactive).

On to `O=C1NC(=O)C2C1C=CC(C(O)c1cccs1)N2Nc1ccccn1` (configuration not stated), for which the composite z-score in test [1] is 1.43 (inactive); in test [2] it was 0.438. Also, the z-score in test [3] was 0.197; in test [4], -5.03 (inactive); in test [5], -0.0367 (inactive); in test [6], -0.263 (inactive).

For `COc1ccc([Si](C)(C)[C@H]2[C@H](CCO)O[C@@]3(C(=O)N(Cc4cccc(N5C(=O)c6cccc7cccc5c67)c4)c4ccccc43)[C@@H]2C)cc1`, the composite z-score in test [1] is 0.834 (inactive); in test [2], 0.512. Also, the z-score is -2.82 in test [3], -1.61 (inactive) in test [4], -0.283 (inactive) in test [5] and -0.304 (inactive) in test [6].

`CCOC(=O)N1C(c2ccc(OCCCO)cc2)=NC(C(=O)OC)N1C(=O)OCC` (configuration not stated): the composite z-score is 1.43 (inactive) in test [1] and 0.735 in test [2]. Also, the z-score in test [3] is -1.28; in test [4], -4.45 (inactive); in test [5], -0.231 (inactive); in test [6], -0.116 (inactive).

`CCCNC(=O)[C@@]1(c2ccc([N+](=O)[O-])cc2)CC(=O)N(CC23CC4CC(CC(C4)C2)C3)[C@@H]1c1ccc(CO)cc1I`: the values for the composite z-score in test [1] and in test [2] were 1.18 (inactive) and 0.59, respectively. The z-score in test [3] was -1.55; in test [4], -3.75 (inactive); in test [5], -0.28 (inactive); in test [6], -0.51 (inactive).

On to `Cc1ccc(S[C@]2(C(=O)NCCCN(C)C)CC(=O)N(Cc3ccccc3)[C@@H]2c2ccc(CO)cc2)cc1`, for which the composite z-score in test [1] is -0.712 (inactive); in test [2], 0.135. The z-score is -1.07 in test [3], -2.18 (inactive) in test [4], 0.327 (inactive) in test [5] and 0.603 (inactive) in test [6].

`COCCOC(=O)N1C(=O)[C@@]2(c3cc(C#CCCO)ccc31)[C@H](c1ccc(O)cc1)N1[C@H](c3ccccc3)[C@H](c3ccccc3)OC(=O)[C@H]1[C@@H]2C(=O)N1CCCCCCC1`: the composite z-score in test [1] is 0.449 (inactive); in test [2], 0.723. For the same compound, the z-score in test [3] was -0.0358; in test [4], -1.14 (inactive); in test [5], -0.0035 (inactive); in test [6], -0.334 (inactive).
